A selection: hits, their analogues and other compounds. The true share with any hit is near 21%.
CHX counter: Cycloheximide Counterscreen for Small Molecule Inhibitors of Shiga Toxin; max response, %; cell reporter, cycloheximide protein synthesis inhibition counterscreen; 300,000 compounds, 12% hits; in the data active = max response mostly above about 13%, no sharp cut-off; inactive = mostly below about 14%; note: read at 38.3 µM for the half of the compounds with a filed dose; 0% is about no effect
Pf growth 48h: Primary qHTS for delayed death inhibitors of the malarial parasite plastid, 48 hour incubation. P. falciparum luciferase growth in erythrocytes, 48 h. Potency, µM (doses to about 28.7 µM), without a hit: top-dose activity change, negative = inhibition, most hits filed as inhibitors. 310,000 compounds, 5.9% hits; note: potency is the fitted concentration of half-maximal effect; % is set by controls: 0 for no effect and ±100 for the full control effect
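Read-out is firefly luciferase luminescence from an integrated reporter in P. falciparum, so falling signal marks reduced parasite growth. Infected erythrocytes were at 2% hematocrit and 0.1% parasitemia (final) in Albumax-supplemented RPMI 1640.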
Pf growth 96h: Primary qHTS for delayed death inhibitors of the malarial parasite plastid, 96 hour incubation; P. falciparum luciferase reporter growth, 96 h; Potency, µM (titrated, usually from 28.7 µM), for inactives: at the highest dose activity change, negative = inhibition, hits mostly inhibitors; 320,000 compounds, 6.9% hits; AID 504834, 2011; note: potency is the fitted concentration of half-maximal effect; % is set by controls: 0 for no effect and ±100 for the full control effect
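P. falciparum expressing integrated firefly luciferase grown in erythrocytes (2% hematocrit, 0.05% parasitemia final) with compounds for 96 hours at 37 C, 5% CO2. Growth inhibition read as loss of luminescence after adding luciferase detection reagent.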
Shiga inhibitor: A qHTS for Small Molecule Inhibitors of Shiga Toxin. Vero cells, Shiga toxin protein synthesis inhibition reporter. inhibition, % at 38.7 µM. 290,000 compounds, 9.2% hits. AID 2315, 2010; in the data active = inhibition mostly above about 28%, no sharp cut-off; inactive = mostly below about 43%; note: 0% is about no effect
* hit, by the source's call; ? = inconclusive; / = no result shown; [ ] = remark or other dose. Unless noted, calls come from the whole dose curve; as a rule, active = well fitted inhibition curve with a large enough effect; inconclusive = small, poorly fitted or top-dose-only effect, or another doubt; inactive = no such curve, though single readings can be large or run the other way.

SMILES	CHX counter	Pf growth 48h	Pf growth 96h	Shiga inhibitor
CCOC(=O)c1c(SCC(=O)Nc2nc(C)cs2)nc(=O)[nH]c1C	2	-2%	4.7µM*	-2
O=C(COc1ccccc1)N=C1SC2CS(=O)(=O)CC2N1c1ccc(F)cc1 (stereo unspecified)	0	20%	35%	-9
CCN1CCN(C(=S)NC(C)c2ccccc2)CC1 (stereo unspecified)	-1	7%	3.7µM*	10
CCOC(=O)C1=C(COC(=O)COc2cc(C)ccc2C)NC(=O)NC1C (stereo unspecified)	/	?	6%	/
CCOc1cccc(-c2nc3c(s2)CCc2onc(-c4cccc([N+](=O)[O-])c4)c2-3)c1	/	2%	67%	/
CC(=O)O[C@@]1(C)C[C@@H](O)[C@]2(O)C=CO[C@@H](O[C@@H]3O[C@H](CO)[C@@H](O)[C@H](O)[C@H]3O)[C@@H]21	/	31%	40%	/
Cc1ccc(S(=O)(=O)C(C#N)c2nc3ccccc3nc2N2CC(C)OC(C)C2)cc1C (stereo unspecified)	-9	13µM*	?	-11
COc1ccc(C(CC(=O)c2ccccc2)CC(=O)c2ccccc2)cc1OC	-4	?	16%	-6
Cc1cccc(NC(=S)NC(C)(C)CC(C)(C)C)c1	-3	5%	?	18
COc1ccc(CCn2c(=S)[nH]c3cc(C(=O)NCc4ccco4)ccc3c2=O)cc1OC	7	?	25%	15
O=C(CSCc1ccccc1F)NCc1ccc(F)cc1	43*	60%	?	55
Cc1noc(C)c1COC(=O)CCN1c2ccccc2Sc2ccccc21	2	?	12µM*	-8
Cc1ccc(OCC(=O)Nc2ccc(CN3CCCCC3)cc2)c(C)c1	9	?	?	-11
Cc1ccc(C2=Nc3ccccc3N=C(C(Cl)Cl)C2)cc1	41*	20%	-3%	123*
Cc1nc(NC(=S)NC(=O)c2cccs2)sc1C(=O)N(C)C	10	/	50%	23
CCCCn1c(N)c(N(CC(C)C)C(=O)C2CCN(c3ncnc4sc(C)c(C)c34)CC2)c(=O)[nH]c1=O	/	5.2µM*	2.9µM*	/
O=[N+]([O-])c1cccc(-c2c(-c3ccccc3)ncc3ccc(F)cc23)c1	/	-8%	4.7µM*	/
C/C(=N\NC(N)=S)C1=CCC2C3CC[C@H]4CC(O)CC[C@]4(C)C3CC[C@]12C (stereo partly specified)	13	/	12µM*	27
O=Cc1c(-c2ccc(F)cc2)nc2ccccn12	26	79%	-21%	32
CNC(=S)N(Cc1ccc(OC)cc1)Cc1cc2ccc(C)cc2[nH]c1=O	-4	-22%	?	-8
Cc1ccc(/C=N/NC(=O)c2n[nH]c3c2CCCC3)cc1	32*	80%	68%	53*
COc1cn(-c2ccccc2)nc1C(=O)Nc1ccccc1	47*	-16%	9%	82*
CCOC(=O)C1CCCN(C(=O)CSCc2ccccc2)C1 (stereo unspecified)	44*	39%	?	52*
Nc1nnc(-c2cccc(F)c2)s1	-2	10%	16%	26
Cc1cc(C)cc(C(=O)NC(CC(N)=O)c2ccc(NC3CCCC3)c([N+](=O)[O-])c2)c1 (stereo unspecified)	-2	16%	31%	-10
SMILES	CHX counter	Pf growth 48h	Pf growth 96h	Shiga inhibitor
Cc1ccc(-n2c(C)cc(C(=O)COC(=O)c3ccc[nH]c3=O)c2C)cc1C	27*	-26%	?	67*
Cc1cccc(C(=O)NCCc2csc(C)n2)c1	0	13%	16%	14
N#Cc1ccccc1OCC(=O)NCC(c1ccc(F)cc1)N1CCOCC1 (stereo unspecified)	/	?	-21%	/
COc1ccc(CC(=O)Nc2nnc(C(C)C)s2)cc1	19*	4%	33%	29
O=C(NCC1CC1)Nc1cccs1	6	9%	34%	1
COc1ccc(-c2n[nH]c(C)c2-c2cscn2)c(O)c1	-4	16%	0%	-3
COc1cccc(NC(=O)CN(C)C(=O)c2ccc(-c3cccc(C(F)(F)F)c3)o2)c1	/	0.33µM*	0.26µM*	/
Cc1oc(CSCC2CCCO2)cc1C(=O)O (stereo unspecified)	1	21%	/	-1
C[n+]1cn(/N=C/c2ccccc2)c2ccccc21	8	?	13µM*	23
COc1ccc(C2=NN(CN3C(=O)C(=O)c4ccccc43)C(c3ccc(OC)cc3)C2)cc1 (stereo unspecified)	76*	?	?	131*
CCCn1c(=O)c(C(=O)NCc2ccccc2Cl)c(O)c2ccccc21	-2	-24%	30%	/
CC(C)NC(=O)NC(=O)COC(=O)c1cc(S(=O)(=O)N2CCCCC2)ccc1N1CCOCC1	12*	8.3µM*	?	44*
COc1ccc(-n2nnnc2SCc2nc3ccccc3s2)cc1	68*	/	197%	99*

Assay outcomes from PubChem.
